# miR122 inh – miR-122 suppressors via Renilla sensor increase, primary screen, cell-based, Huh7 psiCHECK-miR122, Renilla luciferase, single point; 48 h; activation, % at 12.5 µM; 0.14% of 340,000 active; AID 623901, 2012;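 active means mean activation of 30% or more, with every replicate also reaching 30%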;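 further: 0% = median of neutral control wells and 100% = median of positive control wells; higher luciferase signal means stronger suppression of miR-122 activity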
# * hit, by the source's call. Shown is part of a subset that was picked to be rich in hits.
SMILES,miR122 inh
O=C(Cc1ccccc1)N1C[C@@H]2[C@H](c3ccccc31)[C@H](CO)N2C(=O)Nc1ccc(F)cc1,-92.3
COc1ccc(S(=O)(=O)Nc2ccc3c(c2)C(=O)N([C@@H](C)CO)C[C@H](C)[C@H](CN(C)C(=O)Nc2ccccc2)OCCCC[C@@H](C)O3)cc1,-120.0
C[C@@H]1CN([C@@H](C)CO)S(=O)(=O)c2ccc(-c3ccccc3)cc2O[C@@H]1CN(C)C(=O)c1ccc2c(c1)OCO2,44.3*
C[C@H]1CN([C@@H](C)CO)S(=O)(=O)c2ccc(C#Cc3cccnc3)cc2O[C@@H]1CN(C)C(=O)C1CC1,-15.0
CO[C@@H]1CN(C)C(=O)c2ccc(NC(=O)C3CCC3)cc2OC[C@@H](C)NC[C@H]1C,-0.4
C[C@H]1CN([C@@H](C)CO)C(=O)c2cc(C#CCc3ccccc3)cnc2O[C@H]1CN(C)C(=O)C1CCCCC1,2.2
C/C=C/c1ccc2c(c1)O[C@@H](CN(C)C(=O)CC1CC1)[C@H](C)CN([C@@H](C)CO)S2(=O)=O,4.6
C[C@@H]1CN([C@@H](C)CO)C(=O)c2cc(-c3ccncc3)cnc2O[C@@H]1CN(C)C(=O)c1ccccc1F,1.0
C[C@H](CO)N1C[C@H](C)[C@H](CN(C)S(=O)(=O)c2cccc(F)c2)Oc2ncc(-c3ccc(F)cc3)cc2C1=O,5.6
CCS(=O)(=O)Nc1ccc2c(c1)C(=O)N(C)C[C@H](OC)[C@H](C)CN[C@@H](C)CO2,-0.8
COc1ccc(OC)c(NS(=O)(=O)c2ccc(N3CCCC3=O)cc2)c1,-120.0
CO[C@@H]1CN(C)C(=O)c2ccc(NC(=O)Nc3ccc(F)cc3)cc2OC[C@H](C)NC[C@H]1C,-2.6
C[C@@H]1CN([C@H](C)CO)C(=O)c2cc(C#Cc3cccnc3)cnc2O[C@@H]1CN(C)Cc1ccncc1,7.7
COCC(=O)Nc1ccc2c(c1)C(=O)N(C)[C@@H]1CC[C@H](CC(=O)N3CCc4ccccc4C3)O[C@H]1CO2,36.7*
COC(=O)C[C@H]1CC[C@H]2[C@H](COc3ccc(NC(=O)NC(C)C)cc3C(=O)N2C)O1,50.0*
COCC(=O)N(C)C[C@H]1Oc2cc(C#CC3CC3)ccc2S(=O)(=O)N([C@H](C)CO)C[C@H]1C,10.4
CC(C)CC#Cc1cnc2c(c1)C(=O)N([C@H](C)CO)C[C@H](C)[C@@H](CN(C)C(=O)Nc1ccccc1F)O2,3.1
C[C@@H]1CN([C@@H](C)CO)C(=O)c2cc(C#CC3(O)CCCC3)cnc2O[C@H]1CN(C)S(=O)(=O)c1ccc(F)cc1,-3.4
O=S(=O)(Nc1ccccc1)c1ccc(Oc2ncc(C(F)(F)F)cc2Cl)cc1,-94.2
C[C@H](CO)N1C[C@H](C)[C@H](CN(C)C(=O)c2ccncc2)Oc2cc(C#Cc3ccncc3)ccc2S1(=O)=O,0.7
C[C@H]1CN([C@@H](C)CO)C(=O)c2cc(C#Cc3ccccn3)cnc2O[C@H]1CN(C)C(=O)c1cnccn1,-2.3
Cc1ccc(S(=O)(=O)N(C)C[C@@H]2Oc3ccc(NC(=O)Nc4ccc(C(F)(F)F)cc4)cc3CC(=O)N([C@H](C)CO)C[C@@H]2C)cc1,-122.7
O=S(=O)(c1ccccc1)N1C[C@H]2[C@@H](c3ccccc31)[C@@H](CO)N2Cc1ccc2c(c1)OCO2,-140.0
CN1/C(=C/C=C/c2n(C)c3cc([N+](=O)[O-])c([N+](=O)[O-])cc3[n+]2C)C(C)(C)c2ccccc21,37.8*
Cn1c(-c2ccc(N)cc2)nc2ccccc21,36.0*
SMILES,miR122 inh
C[C@@H]1CN([C@H](C)CO)C(=O)c2cc(C#Cc3cccc(F)c3)cnc2O[C@H]1CN(C)CC1CCOCC1,0.0
COc1ccc(S(=O)(=O)N(C)C[C@@H]2Oc3ncc(/C=C/c4ccccc4)cc3C(=O)N([C@@H](C)CO)C[C@@H]2C)cc1,42.2*
C/C=C/c1cnc2c(c1)C(=O)N([C@H](C)CO)C[C@H](C)[C@@H](CN(C)S(=O)(=O)c1cccs1)O2,-1.0
C[C@H]1CN([C@@H](C)CO)C(=O)c2cc(/C=C/c3ccccc3)cnc2O[C@@H]1CN(C)C(=O)c1cccnc1,1.7
C[C@H](CO)N1C[C@H](C)[C@H](CN(C)Cc2ccccn2)Oc2ncc(Br)cc2C1=O,-3.2
NC1=NC[C@@H](CC2CCCCC2)N1CCc1cc(C(F)(F)F)cc(C(F)(F)F)c1,34.9*
Cc1ccc(-c2ccc3c(c2)O[C@H](CN(C)Cc2cccc(C(=O)O)c2)[C@@H](C)CN([C@@H](C)CO)S3(=O)=O)cc1,3.8
C[C@@H]1CN([C@@H](C)CO)C(=O)c2cc(C#Cc3ccc(F)cc3)cnc2O[C@H]1CN(C)C(=O)c1ccccc1F,0.8
CC(C)CC#Cc1cnc2c(c1)C(=O)N([C@H](C)CO)C[C@H](C)[C@H](CN(C)C(=O)NC1CCCC1)O2,5.6
CCC(=O)N(C)C[C@@H]1Oc2cc(-c3cccnc3)ccc2S(=O)(=O)N([C@H](C)CO)C[C@@H]1C,-6.5
CC(=O)N(C)C[C@@H]1Oc2cc(C#CC3CCCCC3)ccc2S(=O)(=O)N([C@H](C)CO)C[C@@H]1C,1.4
COC(=O)c1nn(-c2ccccc2)c(Sc2ccc(Cl)cc2)c1/C=N/O,35.6*
CCCNC(=O)N(C)C[C@@H]1Oc2cc(-c3ccccc3)ccc2S(=O)(=O)N([C@H](C)CO)C[C@@H]1C,-6.2
C[C@@H]1CN([C@@H](C)CO)C(=O)Cc2cc(NC(=O)Cn3cnnn3)ccc2O[C@H]1CN(C)Cc1ccc(C(F)(F)F)cc1,4.1
Oc1c(Cl)cc(Cl)cc1/C=N/Nc1ncc(Br)cn1,62.2*
COc1ccc(-c2cnc3c(c2)C(=O)N([C@@H](C)CO)C[C@@H](C)[C@H](CN(C)C(=O)C2CCOCC2)O3)cc1,0.4
CCO/C=C1\N=C(c2ccc(F)cc2)OC1=O,60.0*
C[C@H]1CN([C@@H](C)CO)C(=O)c2cc(-c3ccc(C(=O)N(C)C)cc3)cnc2O[C@@H]1CN(C)C(=O)c1cccnc1,2.1
COc1cccc(-c2ccc3c(c2)O[C@H](CN(C)C(C)=O)[C@H](C)CN([C@@H](C)CO)S3(=O)=O)c1,1.3
COc1cccc(-c2cnc3c(c2)C(=O)N([C@H](C)CO)C[C@H](C)[C@H](CN(C)C(=O)CC2CC2)O3)c1,-16.3
CO[C@H]1CN(C)C(=O)c2cc(NC(=O)Nc3ccccc3)ccc2OC[C@H](C)NC[C@@H]1C,0.5
COc1ccc(S(=O)(=O)N(C)C[C@@H]2Oc3cc(-c4cccc(F)c4)ccc3S(=O)(=O)N([C@H](C)CO)C[C@H]2C)cc1,39.3*
C[C@@H]1CN([C@H](C)CO)S(=O)(=O)c2ccc(-c3ccncc3)cc2O[C@H]1CN(C)C(=O)Nc1ccc(F)cc1,-39.7
Cc1ccc(-n2c(Cc3ccccc3)n[nH]c2=S)cc1,41.0*
Cc1ccc(S(=O)(=O)Nc2ccc(C(=O)NCc3ccccn3)cc2)cc1,-199.4
COc1cccc(S(=O)(=O)N(C)C[C@@H]2Oc3ncc(C#CCC(C)C)cc3C(=O)N([C@@H](C)CO)C[C@@H]2C)c1,9.1
C[C@@H]1CN([C@@H](C)CO)C(=O)c2cc(-c3ccc(F)cc3)cnc2O[C@H]1CN(C)Cc1ccc(C(=O)O)cc1,4.8
CO[C@H]1CN(C)C(=O)c2cc(NC(=O)Nc3ccccc3)ccc2OC[C@@H](C)NC[C@H]1C,-0.4
COc1ccc(C#Cc2ccc3c(c2)O[C@H](CN(C)C)[C@@H](C)CN([C@@H](C)CO)S3(=O)=O)cc1,-11.4
